Measurements from the supplement of paper PMC9023506.
Counter-ions that a name gives are not always drawn.

Tested on: Danio rerio larvae (5 dpf)
Assay: activity during first hour (no stimuli), difference vs DMSO (percentage points (treated minus DMSO)); higher = more of the behaviour than the DMSO vehicle control
Conditions: 10 µM; exposure time: 3 h pre-incubation + 3 h imaging
Protocol: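 5-dpf wild-type zebrafish larvae were imaged in 96-well plates. They were treated with 190 Tocris FDA-approved drugs at 10 µM (1 µl/ml DMSO) for 3 h before and 3 h during imaging at 28.5 °C, 48 larvae per drug. Automated image analysis gave % time moving and optomotor responses. Values are drug group mean minus DMSO vehicle mean (n=844), in percentage points, for 10 behaviours.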

Structure (SMILES)	activity during first hour
COc1cc([C@@H]2c3cc4c(cc3[C@@H](O[C@@H]3O[C@@H]5CO[C@@H](C)O[C@H]5[C@H](O)[C@H]3O)[C@H]3COC(=O)[C@H]23)OCO4)cc(OC)c1O [Etoposide]	3.81
CC1(C)O[C@@H]2[C@@H](CO[C@@]3(COS(N)(=O)=O)OC(C)(C)O[C@@H]23)O1 [Topiramate]	10.7
NS(=O)(=O)Cc1noc2ccccc12 [Zonisamide]	3.75
OCc1cc(C(O)CNCCCCCCOCCCCc2ccccc2)ccc1O (stereo not given) [Salmeterol xinafoate]	14.1
NC(=O)N1c2ccccc2C=Cc2ccccc21 [Carbamazepine]	-2.68
CN1CCC[C@@H]1CCO[C@](C)(c1ccccc1)c1ccc(Cl)cc1 [Clemastine fumarate]	4.9
Cc1ccsc1C(=CCCN1CCC[C@@H](C(=O)O)C1)c1sccc1C [Tiagabine hydrochloride]	7.01
CCCCCCCCc1ccc(CCC(N)(CO)CO)cc1	-17.7
COc1cc2nccc(Oc3ccc(NC(=O)C4(C(=O)Nc5ccc(F)cc5)CC4)cc3)c2cc1OC	20
Cc1ccc(NC(=O)c2ccc(CN3CCN(C)CC3)cc2)cc1Nc1nccc(-c2cccnc2)n1 [Imatinib mesylate]	-12.5
Cc1cccc(CN2CCN(C(c3ccccc3)c3ccc(Cl)cc3)CC2)c1 (stereo not given) [Meclizine dihydrochloride]	29.1
CC1CNc2c(cccc2S(=O)(=O)N[C@@H](CCCNC(=N)N)C(=O)N2CC[C@@H](C)C[C@@H]2C(=O)O)C1 (stereo not given in full) [Argatroban]	4.69
CC(=O)Oc1ccccc1C(=O)O [Aspirin]	-0.0609
Cc1cccc(C)c1OCC(C)N (stereo not given) [Mexiletine hydrochloride]	4.51
CCOc1ccccc1OCCN[C@H](C)Cc1ccc(OC)c(S(N)(=O)=O)c1 [Tamsulosin hydrochloride]	7.36
CCOC(=O)C1=C(C)NC(C)=C(C(=O)OC)C1c1cccc(Cl)c1Cl (stereo not given) [Felodipine]	-12.9
COC(c1ccccc1)(c1ccccc1)[C@H](Oc1nc(C)cc(C)n1)C(=O)O [Ambrisentan]	1.9
Clc1ccc2nsnc2c1NC1=NCCN1 [Tizanidine hydrochloride]	-14.2
CC(C)OC(=O)C(C)(C)Oc1ccc(C(=O)c2ccc(Cl)cc2)cc1 [Fenofibrate]	6.44
CN1CC2c3ccccc3Oc3ccc(Cl)cc3C2C1 (stereo not given) [Asenapine maleate]	38.5

Structure (SMILES)	activity during first hour
CN(C)CCC[C@@]1(c2ccc(F)cc2)OCc2cc(C#N)ccc21 [Escitalopram oxalate]	-24.4
C[C@H]1C[C@@H]2[C@H]([C@@H](O)C[C@@]3(C)[C@H]2CC[C@]3(O)C(=O)CO)[C@@]2(C)C=CC(=O)C=C12 [Methylprednisolone]	0.814
CC#C[C@]1(O)CC[C@H]2[C@@H]3CCC4=CC(=O)CCC4=C3[C@@H](c3ccc(N(C)C)cc3)C[C@@]21C [Mifepristone]	-3.58
OC(c1cc(C(F)(F)F)nc2c(C(F)(F)F)cccc12)C1CCCCN1 (stereo not given) [Mefloquine hydrochloride]	-1.64
CC(=O)O[C@H]1C(=O)[C@@]2(C)[C@H]([C@H](OC(=O)c3ccccc3)[C@]3(O)C[C@H](OC(=O)[C@H](O)[C@@H](NC(=O)c4ccccc4)c4ccccc4)C(C)=C1C3(C)C)[C@]1(OC(C)=O)CO[C@@H]1C[C@@H]2O [Taxol]	1.84
Cc1nc(Nc2ncc(C(=O)Nc3c(C)cccc3Cl)s2)cc(N2CCN(CCO)CC2)n1 [Dasatinib]	-11.4
CCC(C)(C)C(=O)O[C@H]1C[C@@H](C)C=C2C=C[C@H](C)[C@H](CC[C@@H]3C[C@@H](O)CC(=O)O3)[C@H]21 [Simvastatin]	7.12
CCCc1nn(C)c2c(=O)[nH]c(-c3cc(S(=O)(=O)N4CCN(C)CC4)ccc3OCC)nc12 [Sildenafil citrate]	-13.4
CC(CCc1ccc(O)cc1)NCCc1ccc(O)c(O)c1 (stereo not given) [Dobutamine hydrochloride]	-1.97
CCCCNc1cc(C(=O)O)cc(S(N)(=O)=O)c1Oc1ccccc1 [Bumetanide]	3.74
COc1c(C)c2c(c(O)c1C/C=C(\C)CCC(=O)O)C(=O)OC2 [Mycophenolic acid]	2.64
C=C1[C@H](CO)[C@@H](O)C[C@@H]1n1cnc2c(=O)[nH]c(N)nc21 [Entecavir]	-1.96
CC(C)CN(C[C@@H](O)[C@H](Cc1ccccc1)NC(=O)O[C@H]1CO[C@H]2OCC[C@H]21)S(=O)(=O)c1ccc(N)cc1 [Darunavir]	12.6
Cc1c(-c2ccc(O)cc2)n(Cc2ccc(OCCN3CCCCCC3)cc2)c2ccc(O)cc12 [Bazedoxifene acetate]	-12.7
COc1cc2ncnc(Nc3ccc(F)c(Cl)c3)c2cc1OCCCN1CCOCC1 [Iressa]	-5.98
CCOC(=O)N1CCC(=C2c3ccc(Cl)cc3CCc3cccnc32)CC1 [Loratidine]	-17
Nc1cccc2c1CN(C1CCC(=O)NC1=O)C2=O (stereo not given) [Lenalidomide]	-5.68
O=C1CCc2ccc(OCCCCN3CCN(c4cccc(Cl)c4Cl)CC3)cc2N1 [Aripiprazole]	8.28
CC(C)Nc1cccnc1N1CCN(C(=O)c2cc3cc(NS(C)(=O)=O)ccc3[nH]2)CC1 [Delavirdine mesylate]	-1.59
C[C@H]1O[C@H](O[C@H]2[C@H](O)[C@@H](O)[C@@H](O[C@H]3[C@H](O)[C@@H](O)C(O)O[C@@H]3CO)O[C@@H]2CO)[C@H](O)[C@@H](O)[C@@H]1N[C@H]1C=C(CO)[C@@H](O)[C@H](O)[C@H]1O (stereo not given in full) [Acarbose]	-0.41
